Results as given in PubChem BioAssay (EPA / NIEHS).
Results filed as inconclusive are left out. Activity calls are given as the source filed them. The calls were made as follows: active = hit-call score of the fitted dose curve at least 0.9, where 1 is the maximum; inconclusive = response in the unintended direction; inactive = score below 0.9.

tested on: zebrafish Estrogen Receptor (ER2b), gene 317733; test: ATG_zfER2b_XSP2: Attagene TRANS-FACTORIAL Multi-Species (XSP2) HepG2 Assay for zebrafish Estrogen Receptor (ER2b) (AID 2283823);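 also: fitted upward as reporter gain over DMSO so potency reflects activation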
Procedure, shortened: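 Read-out: fluorescent reporter mRNA, measured by RT-PCR then capillary electrophoresis after HpaI digestion. HepG2 cells carried transiently transfected multi-reporter TRANS constructs (NR-Gal4 chimeras); 24 h chemical exposure; activity scored upward versus DMSO control.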

| Structure (SMILES) | AC50 | outcome |
| --- | --- | --- |
| COP(=S)(OC)Oc1nc(Cl)c(Cl)cc1Cl | 87.2 µM (active) |  |
| CCCCNC(=O)OCC#CI | 26.2 µM (active) |  |
| COC(=O)N(OC)c1ccccc1COc1ccn(-c2ccc(Cl)cc2)n1 |  | inactive |
| CCCN(CCC)c1c([N+](=O)[O-])cc(S(N)(=O)=O)cc1[N+](=O)[O-] | 40.4 µM (active) |  |
| CCCCC(CC)COC(=O)c1ccccc1C(=O)OCC(CC)CCCC (stereo unspecified) | 8.7 µM (active) |  |
| C#CCOS(=O)OC1CCCCC1Oc1ccc(C(C)(C)C)cc1 (stereo unspecified) | 100 µM (active) |  |
| CCOP(=S)(OCC)SCn1c(=O)oc2cc(Cl)ccc21 | 31.8 µM (active) |  |
| CO/C=C(/C(=O)OC)c1ccccc1Oc1cc(Oc2ccccc2C#N)ncn1 |  | inactive |
| C=CC1(C)OC(=O)N(c2cc(Cl)cc(Cl)c2)C1=O (stereo unspecified) | 142 µM (active) |  |
| COc1ccc(C(c2ccc(OC)cc2)C(Cl)(Cl)Cl)cc1 | 8.65 µM (active) |  |
| CCCC1COC(Cn2cncn2)(c2ccc(Cl)cc2Cl)O1 (stereo unspecified) | 39.5 µM (active) |  |
| CC(C)Oc1cc(-n2nc(C(C)(C)C)oc2=O)c(Cl)cc1Cl | 59.1 µM (active) |  |
| CON(C)C(=O)Nc1ccc(Cl)c(Cl)c1 |  | inactive |
| CCCCOC(=O)c1ccccc1C(=O)OCCCC | 79.3 µM (active) |  |
| OC(c1ccc(Cl)cc1)(c1cncnc1)c1ccccc1Cl (stereo unspecified) | 7.41 µM (active) |  |
| CC(C)(C)c1ccc(CSc2cnn(C(C)(C)C)c(=O)c2Cl)cc1 |  | inactive |
